The source of these data is PubChem BioAssay AID1022 (Emory University Molecular Libraries Screening Center, 2008).

The term inhibition denotes the change of the read-out against control, counted positive when it falls.

SMILES strings stand for the structures. Hit rate of the full screen: of about 220,000 compounds, about 3,300 (1.5%) were called active.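 The calls were made as follows: active = compounds that cut the protein-peptide binding signal by more than 50% relative to plate controls in a single-dose test; inactive = the rest.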 The full list was thinned out, with actives kept by preference.

The target of the assay is Induced myeloid leukemia cell differentiation protein Mcl-1 (Homo sapiens) (UniProt Q07820). Description: Mcl-1/Noxa binding inhibitors, primary screen, biochemical, TR-FRET, 1536-well (AID 1022).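 Also: His-tagged Mcl-1 with rhodamine Noxa BH3 peptide and terbium anti-His antibody; 0% = Mcl-1 plus Noxa peptide wells and 100% = peptide-only wells.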 The following applies: TR-FRET Mcl-1/Noxa peptide binding, 2 h; at 21.7 µM; active compounds read high. In general terms: In TR-FRET formats the signal depends on donor and acceptor labels being close together.
Chain of Induced myeloid leukemia cell differentiation protein Mcl-1 (Homo sapiens) (Q07820 whole entry, looked up): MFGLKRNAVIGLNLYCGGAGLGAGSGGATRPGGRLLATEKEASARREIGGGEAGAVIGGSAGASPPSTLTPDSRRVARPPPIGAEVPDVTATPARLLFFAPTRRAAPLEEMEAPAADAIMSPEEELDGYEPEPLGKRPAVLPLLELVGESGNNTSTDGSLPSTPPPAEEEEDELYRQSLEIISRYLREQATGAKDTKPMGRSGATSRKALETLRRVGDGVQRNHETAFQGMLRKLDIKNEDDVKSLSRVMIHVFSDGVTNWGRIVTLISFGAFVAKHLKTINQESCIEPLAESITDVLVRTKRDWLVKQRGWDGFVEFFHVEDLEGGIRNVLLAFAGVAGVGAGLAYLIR
On to `Cc1ccc(-n2c(O)c(C=NCC3CCCO3)c(=O)[nH]c2=O)c(C)c1` (stereo not given), for which the inhibition was -16.8% (inactive). In the case of `O=C1NC(=O)N(Cc2ccco2)C(=O)/C1=C\c1ccc(-c2ccc(F)cc2)o1` it was 69.5% (active); in that of `Cc1cc(/C=C2/C(=O)NC(=O)N(Cc3ccco3)C2=O)c(C)n1-c1ccc(C(=O)O)cc1`, 27.4% (inactive).

As to `CN(C)CC1CCCCC1=O` (stereo not given), the inhibition was 21.8% (inactive). Turning to `COc1cccc(CN2CCCC(C(=O)c3ccccc3SC)C2)c1O` (stereo not given), the inhibition was 16.2% (inactive).

For `O=C(O)CCn1cc(C=C2C(=O)NC(=S)NC2=O)c(-c2cccc(Br)c2)n1`, the inhibition was 93.9% (active). In the case of `CSc1ccc(C(=O)C2CCCN(Cc3ccn[nH]3)C2)cc1` (stereo not given) it was 16.2% (inactive). The figure for `O=C1NC(=O)N(c2ccccc2)C(=O)/C1=C/c1ccc([N+](=O)[O-])s1` is 45.5% (inactive); for `CCCCCCCCCCCCn1ccc(=N)cc1` it is 2.41% (inactive).

As for `CNC(=O)O/N=C(\N)Cc1csc2ccccc12`, the inhibition is -19.1% (inactive). In the case of `c1cc2c(cc1[C@H]1OC[C@H]3[C@@H]1CO[C@@H]3c1ccc3c(c1)OCO3)OCO2` it was 1.72% (inactive); in that of `CCCCC(=O)N/N=C/c1c(O)n(-c2ccccc2)c(=O)[nH]c1=O`, -147% (inactive). The figure for `O=C1NC(=O)N(c2ccc(F)cc2)C(=O)/C1=C/c1ccc2c(c1)CCCN2Cc1ccccc1` is 67.7% (active); for `O=C1NC(=O)N(Cc2ccco2)C(=O)/C1=C\c1cccn1CCOc1ccccc1` it is 3.37% (inactive).

Regarding `CCOc1cccc(=NC2CCCCC2)c2c(C)[nH]c(C)c12`, the inhibition is 23.3% (inactive). As to `O=c1[nH]c(=O)n(CCc2ccccc2)c(O)c1/C=N/N1CCOCC1`, the inhibition was 6.09% (inactive). In the case of `COc1cccc(N2C(=O)NC(=O)/C(=C\c3ccc([N+](=O)[O-])s3)C2=O)c1` it was 59.7% (active); in that of `Cc1c(C(=O)O)cccc1-n1c(C)cc(/C=C2\C(=O)NC(=O)N(c3ccc4c(c3)OCO4)C2=O)c1C`, 14.7% (inactive). In the case of `Cc1cccc(N2C(=O)NC(=O)/C(=C\c3cnn(-c4ccccc4)c3)C2=O)c1` it was 29.4% (inactive); in that of `O=C1NC(=O)N(CCc2ccc(F)cc2)C(=O)/C1=C/C=C/c1ccccc1`, 6.31% (inactive).
